Source: PubChem BioAssay (National Center for Advancing Translational Sciences (NCATS))
Rab9 promoter act: activators of Rab9 promoter. Huh7 Rab9 promoter-luciferase reporter, luminescence, 24 h. Potency, µM (top dose mostly 9.22 µM), most hits filed as activators. 2.8% of 320,000 active. AID 485297; note: nearly all actives have a fitted effect of over 60% in size
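Promoter activation is measured as luciferase luminescence in Huh7 cells stably transfected with a Rab9 promoter–luciferase construct, following 24 h compound exposure at 37 °C and 10 min reagent incubation at ambient temperature.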
FLuc counter: firefly luciferase modulation, counter-screen for miR-21 project; P08659; Potency, µM (titrated, usually from 57.5 µM), hits mostly inhibitors; purified FLuc, Km substrates, luminescence inhibition; 6.9% of 360,000 active; note: nearly all actives have a fitted effect of over 55% in size
Target sequence (P08659 whole entry, looked up): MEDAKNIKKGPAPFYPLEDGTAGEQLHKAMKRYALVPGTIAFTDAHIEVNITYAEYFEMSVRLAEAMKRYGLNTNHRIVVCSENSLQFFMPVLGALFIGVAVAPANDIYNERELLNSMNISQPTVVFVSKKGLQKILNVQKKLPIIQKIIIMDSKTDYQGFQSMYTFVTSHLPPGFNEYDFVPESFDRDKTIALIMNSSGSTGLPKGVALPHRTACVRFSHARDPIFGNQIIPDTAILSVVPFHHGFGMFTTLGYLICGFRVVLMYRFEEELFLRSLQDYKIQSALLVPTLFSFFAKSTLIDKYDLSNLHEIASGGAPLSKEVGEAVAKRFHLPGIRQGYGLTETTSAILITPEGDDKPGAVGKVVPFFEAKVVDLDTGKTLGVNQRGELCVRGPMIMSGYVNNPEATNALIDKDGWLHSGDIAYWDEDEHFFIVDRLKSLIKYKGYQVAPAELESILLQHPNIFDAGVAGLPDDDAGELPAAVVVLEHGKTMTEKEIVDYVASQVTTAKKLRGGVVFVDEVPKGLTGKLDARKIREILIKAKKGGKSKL
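Biochemical qHTS of compounds, final roughly 60 µM downward over six points, against 10 nM purified firefly luciferase using Km concentrations of substrates (10 uM D-luciferin, 10 uM ATP) in Tris acetate pH 7.5 buffer; luminescence output.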
NPC1 promoter act: activators of NPC1 promoter. 2.4% of 320,000 active. Huh7 NPC1 promoter luciferase reporter, 24 h. Potency, µM (series often up to 9.22 µM), most hits filed as activators; note: nearly all actives have a fitted effect of over 60% in size
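Huh7 cells stably carrying NPC1 promoter–luciferase, plated in Opti-MEM with 10% FBS for 2 h, were exposed to compound in DMSO for 24 h at 37 °C; luciferase reagent was added for 10 min and luminescence read.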
KinaseGlo FLuc: counter-screen: inhibitors of Kinase-Glo firefly luciferase. Q27757. Kinase-Glo luciferase, ATP luminescence, 8 min. Potency, µM (highest dose often 38.3 µM), usual class: inhibitors. 0.28% of 200,000 active; note: nearly all actives have a fitted effect of over 60% in size
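Recombinant Kinase-Glo luciferase, 10 uM ATP (linear range), luciferin; imidazole pH 7.2 / KCl / MgCl2 / Tween / BSA buffer; 8 min RT; luminescence.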
SMN2 splice up: SMN2 splice variant enhancement. HEK293 SMN2-luciferase splicing reporter, luminescence, 30-36 h. Potency, µM (series often up to 46.1 µM), usual class: activators. 2.8% of 210,000 active; note: nearly all actives have a fitted effect of over 55% in size
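qHTS luciferase splicing reporter: luminescence rises when SMN2 exon 7 is included in transfected HEK293 cells. Compound exposure lasted 30-36 h at 37C, with 4.5 mM final sodium butyrate as control, followed by a ONE-Glo read.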
ELG1 genotoxic: induces genotoxicity in HEK293T cells with luciferase-tagged ELG1; HEK293T ELG1-luciferase reporter, luminescence, 16 h; Potency, µM (titrated, usually from 46 µM), usual class: activators; 1.3% of 330,000 active; note: nearly all actives have a fitted effect of over 60% in size
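DMSO vehicle served as control against compound-treated ELG1-luciferase HEK293T cells; exposure lasted 16 hr at 37 °C and 5% CO2, followed by ONE-Glo luminescence detection after 30 min.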
A number is an active result; n = inactive; u = inconclusive; x = not tested or not shown; [ ] = another dose, or the depositor's remark. Hits are enriched below; roughly 7.3% of the tested compounds scored in any of these assays. Calls come from the whole dose curve; as a rule, active = well fitted curve in the direction sought with a large enough effect; inconclusive = small, poorly fitted or top-dose-only effect, or another doubt; inactive = no such curve, though single readings can be large; an effect the other way counts as inactive or inconclusive.

SMILES | Rab9 promoter act | FLuc counter | NPC1 promoter act | KinaseGlo FLuc | SMN2 splice up | ELG1 genotoxic
COc1ccc(/C=N/N2CCN(c3ccccc3OC)CC2)cc1OC | n | u | n | n | n | u
Cn1c(NCc2cccs2)nc2ccccc21 | u | u | n | n | 11.2µM | 23.1µM
COc1ccc(CNC(=O)CN2C(=O)c3cccnc3Oc3ccc(C)cc32)cc1 | x | n | x | x | x | x
O=C(Nc1cccn(Cc2cccc(F)c2)c1=O)NC1CCCCC1 | n | u | n | n | n | n
COc1cccc(C(=O)Nc2ccccc2-c2nnc(-c3cccc(OC)c3)o2)c1 | x | 2.7µM | x | x | n | x
CCCC(=O)Nc1ccc(N2CCCCC2)cc1 | u | u | u | n | u | u
COC(=O)c1c(-c2cccs2)csc1NC(=O)c1ccc(C)cc1 | x | 5.36µM | x | x | x | x
O=C(Nc1ccc2c(c1)OCCO2)c1c(F)cccc1F | 3.16µM | 6.01µM | 2.51µM | n | 12.6µM | 3.26µM
C/C(=N\Nc1cc(C)nc(-c2ccccc2O)n1)c1ccccc1 | n | 9.5µM | n | n | n | n
CCCCNC(=O)C1CCN(S(=O)(=O)CCC)CC1 | x | n | x | x | x | x
COc1ccc(/C=C2\OC(=O)c3c(OC)cccc32)cc1OC | 2.82µM | 1.07µM | 2.82µM | n | u | u
CC(Cc1cccnc1)NC(=O)c1cc(COc2ccc(F)cc2Cl)on1 (stereo not given) | n | 13.5µM | n | x | x | n
CCc1nnc(NC(=O)c2sc3nc4cc(C)ccc4cc3c2N)s1 | n | 9.5µM | n | n | n | n
O=C(NCc1ccccc1Cl)c1ccc(CSCc2ccccc2Cl)o1 | x | n | x | x | x | x
O=C(Nc1ccccn1)c1ccc2c(=O)n3c(nc2c1)CCCCC3 | 0.56µM | 4.8µM | 1µM | x | x | u
O=C(CSCc1ccco1)N1CCc2ccccc21 | 3.5µM | 9.5µM | 2.8µM | x | x | u
O=C(CSc1nnc(NC(=O)c2ccccc2F)s1)NC1CCCC1 | 3.2µM | 11µM | u | x | x | n
Cc1cccc(-c2nnc(SCCC(=O)O)o2)c1 | x | 11µM | x | x | n | x
O=C(CSc1nnc(-c2ccc(F)cc2)o1)N1CCCc2ccccc21 | x | u | x | x | n | x
COc1ccc(OC)c(NC(=O)C2CCCCC2)c1 | n | n | n | n | n | n
Cc1nc(NC2CCCCC2)c2nc(-c3ccccc3)n(CCN3CCCCC3)c2n1 | x | x | x | n | n | x
CCn1c(/N=C/c2ccc(OC)cc2O)nc2ccccc21 | n | 0.95µM | n | x | x | n
c1ccc2c(c1)Cc1cc(CN3CCOCC3)ccc1-2 | u | 9.5µM | 4µM | n | 14µM | u
Fc1ccccc1-c1ccc(/C=N/Nc2nc3ccccc3[nH]2)o1 | 3.5µM | 0.27µM | u | u | 22µM | u
Cc1ccc(S(=O)(=O)N2CCN(C(=O)c3ccccc3OCc3c(C)noc3C)CC2)cc1 | n | n | n | x | x | n
SMILES | Rab9 promoter act | FLuc counter | NPC1 promoter act | KinaseGlo FLuc | SMN2 splice up | ELG1 genotoxic
O=C(CSc1nc2ccccc2[nH]1)c1ccco1 | 3.98µM | 16.9µM | u | n | u | u
COc1ccc(-n2ccn(CC(=O)Nc3ccccc3C(F)(F)F)c(=O)c2=O)cc1OC | x | n | x | x | x | x
COc1ccc2c(c1)C(=O)[C@H](OC(=O)NCCc1ccc(OC)c(OC)c1)[C@@H](c1ccc(OC)c(Br)c1)O2 | x | x | x | n | n | x
N[C@@H]1C(O)OC(CO)C(O)C1O (stereo not given in full) | x | x | x | n | n | x
C=C(C(C)=O)C(O)c1cccc(Br)c1 (stereo not given) | x | x | x | n | n | x
CCN(c1cccc(C)c1)S(=O)(=O)c1nnc(NC(=O)c2ccccc2Cl)s1 | x | 13µM | x | x | x | x
CCOC(=S)SCC(=O)O | x | x | x | n[7.66 µM] | n[9.22 µM] | x
Oc1ccc(-c2cn3ccccc3n2)cc1O | u | 12µM | n | x | x | 13µM
O=C(c1ccncc1)N1CCC2(CCN(Cc3nccs3)CC2)CC1 | x | x | x | n | n | x
O=C(Nc1nnc(C2CCCO2)s1)c1ccc(Br)cc1 (stereo not given) | u | u | 3.5µM | n | n | u
CC(C)C(C)C | x | x | x | x | n | x
CCOc1cc(C(=O)N/N=C/c2ccoc2)cc(OCC)c1OCC | n | n | n | x | x | n
COc1ccccc1-c1noc(-c2ccccc2C(=O)NCc2ccco2)n1 | n | 19µM | n | n | n | n
CCOCCCNC(=O)c1cccc(OC2CCN(S(C)(=O)=O)CC2)c1 | 2.8µM | 11µM | 3.5µM | x | x | u
O=C(CSc1ncn[nH]1)Nc1ccc(OCc2ccccc2)cc1 | u | 17µM | n | n | u | u
Oc1ccccc1/C=N/NC(=S)NC1CC2C=CC1C2 (stereo not given) | u | 13µM | u | x | x | u
Cc1ccc(C(=O)c2cnc3ccccc3c2-c2ccccc2)cc1 | n | n | n | n | n | n
C/C(=N/NC(=O)c1ccc(Br)o1)c1cccs1 | 4µM | 17µM | 2.5µM | x | x | 9.2µM
O=C(O)c1cc(N/N=C2/CC(c3ccccc3)Oc3ccccc32)ccc1Cl (stereo not given) | n | 27µM | n | n | n[1.84 µM] | n
O=C(N/N=C\c1cccc(O)c1)c1ccncc1 | x | x | x | n[7.66 µM] | n[9.22 µM] | x
CCOc1cc(CNC(=O)c2ccc3nc(CCc4ccccc4)oc3c2)ccc1OC | x | n | x | x | x | x
COc1cc(/C=N/NC(=S)Nc2cccc(C(=O)O)c2)ccc1O | u | 4.3µM | u | n | n | n
CCOc1ccc(C(=O)Nc2ccccc2OCc2cc(=O)n3ccccc3n2)cc1 | x | n | x | x | x | x
COc1ccc(NC(=O)c2noc3c2CCC3)cc1 | 0.5µM | 2.7µM | 1.4µM | u | 10µM | u
CC1CCc2c(sc3[nH]c(=S)n(C)c(=O)c23)C1 (stereo not given) | n | 19µM | n | x | x | n
SMILES | Rab9 promoter act | FLuc counter | NPC1 promoter act | KinaseGlo FLuc | SMN2 splice up | ELG1 genotoxic
CCc1nn(CC(=O)NCCc2ccc(OC)cc2OC)c(=O)c2cc3c(OC)cccc3n12 | x | n | x | x | n | x
O=c1cc(CCl)[nH]c2nc3ccccc3n12 | n | u | n | x | x | n
CCc1ccc(N2C(=O)c3sc4nnc(-c5ccccc5)c(=O)n4c3C2=O)cc1 | n | 19µM | n | n | n | n
COc1ccc(CCNC(=O)c2ccc(-n3c(C)cc4c3CCC(C)C4)cc2)cc1OC (stereo not given) | x | n | x | x | x | x
Cc1nn(C)cc1/C=C/C(=O)c1ccccc1 | u | 1.5µM | u | n | n | u
COc1ccc(/C=N\NC(=O)COc2ccccc2Cl)cc1Cn1nc(C)cc1C | n | n | n | n | n | n
Cn1c(SCC(=O)Nc2ccccc2Cl)nnc1C1CC1 | n | n | n | x | x | n
COC(=O)c1ccc2c(c1)sc(=NC(=O)c1ccc(S(=O)(=O)N3CCCCC3)cc1)n2C | x | n | x | x | x | x
CCN1C(=O)CC(N2CCN(c3ccc(Cl)cc3)CC2)C1=O (stereo not given) | n | n | n | n | n | n
